# ALDH1A1 inh = blocks purified human ALDH1A1 activity; P00352; Purified ALDH1A1, NADH fluorescence, propionaldehyde substrate; Potency, µM (highest dose often 75.3 µM), hits mostly inhibitors; 7.3% of 220,000 active; AID 1030
# Target sequence (P00352 whole entry, looked up): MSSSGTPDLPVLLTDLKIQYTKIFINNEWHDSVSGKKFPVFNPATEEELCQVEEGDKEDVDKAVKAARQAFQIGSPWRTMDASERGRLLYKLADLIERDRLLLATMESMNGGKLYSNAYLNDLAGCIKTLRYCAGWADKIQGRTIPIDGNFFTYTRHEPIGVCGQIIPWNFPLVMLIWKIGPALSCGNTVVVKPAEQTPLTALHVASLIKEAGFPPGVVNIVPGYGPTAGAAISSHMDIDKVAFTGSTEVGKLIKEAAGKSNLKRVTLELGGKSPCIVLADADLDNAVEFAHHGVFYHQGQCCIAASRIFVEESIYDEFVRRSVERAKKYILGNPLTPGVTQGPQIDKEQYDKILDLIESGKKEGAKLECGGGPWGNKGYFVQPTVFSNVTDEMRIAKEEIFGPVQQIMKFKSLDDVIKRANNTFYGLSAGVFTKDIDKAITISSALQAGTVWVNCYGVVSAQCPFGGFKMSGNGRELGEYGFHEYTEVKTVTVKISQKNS
# HPGD inh = inhibitors of human 15-hydroxyprostaglandin dehydrogenase (HPGD); P15428; purified HPGD, NADH fluorescence kinetic, PGE2 substrate; Potency, µM, actives largely listed as inhibitors; 4.3% of 150,000 active
#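 20 nM HPGD preincubated 15 min at room temperature with compound in 50 mM Tris-HCl pH 8, 0.01% Tween 20. Started with 1 mM NAD+ and 30 uM prostaglandin E2; NADH fluorescence (360/450 nm) read 5 times over 30-s intervals, last minus first.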
# IMPase cell inh = cell-permeable inhibitors of inositol monophosphatase (IMPase) | P97697 | CHO-M1 cells, IP1 accumulation, HTRF TR-FRET ratio | inhibition (IP1 accumulation), % at 46.1 µM | 120,000 tested, under 10 active | AID 901; active = well fitted curve in the direction sought with a large enough effect in the signal ratio, not every such curve was filed as active; inconclusive = small, poorly fitted or top-dose-only effect, or a change in a side signal; inactive = no such curve, though single readings can be large or run the other way; the % refers to the signal ratio;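 note: cells stimulated with carbachol in lithium chloride buffer; higher means more IMPase inhibition seen as more IP1 and lower FRET ratio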
#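 CHO-M1, 2000 cells/well, cultured 16–30 h; cpd up to 46 uM; carbachol (50 uM solution, stimulation buffer w/ 50 mM LiCl, pH 7.4), 30 min 37C; IP-One TR-FRET, 10 min RT; Ex 320/Em 665, 620; Hill-fit AC50.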
# A number is an active result; - = inactive; ? = inconclusive; . = no result shown; [ ] = another dose, or the depositor's remark. A selection: hits, their analogues and other compounds. The true share with any hit is near 9%. Unless noted, calls come from the whole dose curve; as a rule, active = well fitted inhibition curve with a large enough effect (not every such curve was filed as active); inconclusive = small, poorly fitted or top-dose-only effect, or another doubt; inactive = no such curve, though single readings can be large or run the other way.
SMILES,ALDH1A1 inh,HPGD inh,IMPase cell inh
Cc1nn(C(C)C)c(C)c1CN1CCCC(C(=O)c2cccc(OC(C)C)c2)C1 (stereo not drawn),-,.,.
COc1ccc(C(=O)N2CCC[C@@]3(CCN(CC(C)C)C3)C2)cc1,-,-,.
CC(C#N)(Nc1ccc(Cl)cc1)c1cccnc1 (stereo not drawn),-,-,.
S=C([S-])NCCNC(=S)[S-].[Zn+2],11.2µM,10µM,.
O=C(NCCCN1CCOCC1)C(=O)N/N=C/c1ccc2c(c1)OCO2,-,.,.
CCOC(=O)c1nnn(-c2nonc2N)c1CSc1ccc(C)cc1,4.5µM,-,-
CS(=O)(=O)c1ccc2c(c1)sc1nc(=O)c(/C=C3/C=CC(=O)C(O)=C3)c(N)n12,12.6µM,.,.
CC(C)(C)C(=O)N1NC(=Nc2ccccc2)SC1(C)C,-,.,.
CCn1nc(C)c(NC(=O)CCSc2nc(-c3ccco3)cc(C(F)(F)F)n2)c1C,28.2µM,?,-
COc1ccc(N(CC(=O)N2CCc3ccccc3C2)S(=O)(=O)c2c(C)nn(C)c2C)cc1,?,-,-
CC(=O)Nc1ccc(NS(=O)(=O)c2ccc(C)cc2)c([N+](=O)[O-])c1,-,.,.
CC1=NN(c2ccc(C(F)(F)F)cn2)C(=O)C1,22µM,-,.
Cc1ccc(/C=C/C(=O)NCc2cccs2)c(C)c1,-,.,.
O=CC(=O)c1ccccc1,2.8µM,-,.
CSc1nsc(/C=C/Nc2cccc(Cl)c2)c1C#N,11.2µM,-,-
CCOC(=O)C1CCCN(C(=O)c2ccc3c(c2)OCO3)C1 (stereo not drawn),?,10µM,-
CSC1=C(C#N)C(c2sccc2C)CC(=O)N1 (stereo not drawn),10µM,.,.
CC(C)N1C(=O)CCC1C(=O)NCc1cccs1 (stereo not drawn),-,.,.
COC(=O)C1=C(N)Oc2cc(C)n(C)c(=O)c2C1c1ccc(Cl)cc1 (stereo not drawn),-,-,-
CCOc1ccc(NC(=O)c2ccco2)c([N+](=O)[O-])c1,-,-,.
COc1ccccc1NC(=O)COn1nnc2ccc(S(=O)(=O)N3CCOCC3)cc21,-,.,.
C=CCn1c(O)c(N=NC(=S)Nc2cccc(C)c2)c2ccccc21,-,-,.
CC1C(=O)NN=C1C(=O)N/N=C/c1cccs1 (stereo not drawn),-,.,.
O=C(CN1N=C(c2ccc(Cl)cc2)CCC1=O)NCc1cccnc1,-,-,-
NC(N)=N/N=C/c1cccc([N+](=O)[O-])c1O,-,.,.
SMILES,ALDH1A1 inh,HPGD inh,IMPase cell inh
Cc1cccc(NC(=O)c2ccccc2Br)n1,?,25.1µM,-
COc1ccc(S(=O)(=O)NCCC(=O)NCc2ccccc2)cc1,25µM,.,-
COc1ccccc1CNC(=O)CSc1ccc(Br)cc1,-,28.2µM,.
CC(C)CNc1nc(SCC(=O)Nc2ccccc2)nc(N2CCOCC2)n1,-,.,.
Cc1cc(NC(=O)CN2CCN(Cc3ccccc3)CC2)nc2c1c(=O)oc1ccccc12,3.55µM,.,.
COCCn1c(SCC(=O)Nc2ccccc2C)nc2c(oc3ccccc32)c1=O,?,-,-
COC(=O)CSc1c(-c2ccccc2)c2cc(Cl)ccc2[nH]c1=O,?,-,-
c1ccc(Cn2nc(-c3ccccc3)nc2-c2ccccc2)cc1,?,-,.
c1ccc(-c2csc(NNC3=NCCCCC3)n2)cc1,32µM,?,-
COc1cc(-c2coc3cc(OC)c(OC)c(OC)c3c2=O)cc(OC)c1OC,-,-,.
N#Cc1nc(-c2ccco2)oc1NCCCN1CCOCC1,?,?,-
CC(=O)/C(CN1CCCCC1)=N\O,3.55µM,-,-
COC(=O)C1CCN(CC(=O)Nc2cc(C)c3c(=O)oc4ccccc4c3n2)CC1,.,.,-
CC1CCCC(NC(=S)NC(=O)c2ccccc2Br)C1C (stereo not drawn),-,-,.
CC(C)=NOCc1cccc(-c2cc(-c3ccccc3)no2)c1,-[13.5 µM],.,.
Cc1ccc(CNC(=O)CCC2CCCN(C(=O)c3ccc4c(c3)OCO4)C2)o1 (stereo not drawn),16µM,.,.
Cc1ccccc1-c1nc2ccccc2c(=O)n1/N=C/c1ccccc1[N+](=O)[O-],14.1µM,22.4µM,-
COC(=O)C/C=C\[C@@H](C)[C@@H](/C=N\O[C@@H](C)c1cn([C@H](CO)Cc2ccccc2)nn1)OC,-[13.5 µM],.,.
O=C(CSc1nnnn1-c1ccccc1)Nc1ccc(Cl)cc1,?,-,-
O=[N+]([O-])c1ccc(Nc2ccc(N3CCOCC3)cc2)c([N+](=O)[O-])c1,-,.,.
CC(C)(C)n1nc2c(c1NC(=O)c1ccc(Br)cc1)CS(=O)C2 (stereo not drawn),-,-,-
C[C@@H]1OC(OC2CC[C@@]3(C)C(CC[C@@]4(C)C3CC=C3C5CC(C)(C)CC[C@]5(C(=O)OC5OCC(O)[C@@H](O)[C@@H]5OC5O[C@@H](C)[C@H](O[C@H]6OC(CO)C(O)C(O)C6O)C(O)C5O)C(O)C[C@@]34C)C2(C)C)C(O)C(O)[C@H]1OC1OCC(O)C(O)[C@H]1O (stereo partly drawn),-,-,.
O=C(COc1ccc2ccccc2c1CN1CCOCC1)N1CCc2ccccc21,-,-,-
CCOC(=O)n1ccn(C)c1=S,-,-,-
Cc1ccc(C(=O)CSc2cnc3ccccc3n2)cc1C,22µM,22µM,.
SMILES,ALDH1A1 inh,HPGD inh,IMPase cell inh
Cc1cccc(NC(=O)C2c3ccccc3C(=O)N3CCc4ccccc4C23)n1 (stereo not drawn),-,-,-
CCCCC(=O)N1CCCC(C(=O)OCC)C1 (stereo not drawn),-,-,-
c1cncc(-c2nccc(NCc3cccs3)n2)c1,11µM,.,.
O=C1CC[C@H](C(=O)O)N1,-,.,.
COc1cc(/C=C/C(=O)c2c(O)cc(C)oc2=O)ccc1O,-,-,.
CC1CN(S(=O)(=O)c2cccc(C(=O)OCC(=O)c3cccs3)c2)CC(C)O1 (stereo not drawn),?,-,-
COc1ccc(C(=O)Cc2ccc3c(c2)OCO3)c(O)c1,-,?,.
Nn1cnnc1N/N=C\c1ccc(-c2ccccc2[N+](=O)[O-])o1,25µM,-,-
CC(=O)Nc1ccc(NC(=O)CSc2nnc(CNc3ccc(F)cc3)n2CC2CCCO2)cc1 (stereo not drawn),-,.,.
CCN(CC)CCCN1C(=O)c2oc3ccccc3c(=O)c2C1c1cccc(OC)c1OC (stereo not drawn),-,-,-
CCc1ccc(OCC(=O)OCC(=O)c2ccc3c(c2)NC(=O)CO3)cc1,-,-,-
Cc1ccccc1Cn1nc(C)c(NC(=O)/C=C/c2cnn(C)c2)c1C,-,-,.
O=C(CCN1C(=O)c2ccccc2C1=O)N1CCN(c2ccccc2)CC1,-,-,-
COc1cc(OC)c(C2CC(=O)N3CN(c4ccccc4)CSC3=C2C#N)cc1OC (stereo not drawn),8.91µM,10µM,-
COc1cc2c(cc1OC)OC(C)(C)C=C2,-,-,.
CC1NC(=O)NC1CCCCCC(=O)NCCc1ccccc1 (stereo not drawn),?,25µM,-
O=S(=O)(c1cnc[nH]1)N1CCc2ccccc21,20µM,-,-
CCc1nnc(NC(=O)CSc2nnnn2-c2cccc(C(=O)OC)c2)s1,?,14.1µM,-
